Assay results reported in PubChem BioAssay (NCI).
About 83,000 compounds went through this panel and 20% of them were active in at least one assay; those are over-represented in the sample as a whole.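 Each cell line was grown in a 96-well plate and treated with one concentration of compound for 48 hours. Values below 10 were considered active.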 The source made the active and inactive calls.

The molecules below were run on LOX IMVI melanoma (assay: NCI-60 one-dose screen, 48 h (100 = growth as untreated, 0 = no growth, -100 = all killed)). Conditions: 10 µM unless noted.

Compound	growth
N#Cc1c(-c2ccc(F)cc2)nc(SCc2ccc(F)cc2)nc1N1CCNCC1	-100% (active)
N#Cc1c(-c2ccc(F)cc2)nc(SCc2ccccc2)nc1N1CCNCC1	-93.6% (active)
CS(=O)(=O)c1ccc(-n2nc(C(=O)NCc3ccccc3)cc2-c2ccc(Cl)cc2)cc1	89.4% (inactive)
Cc1cccc(C)c1Nc1nnc(-c2c[nH]c3ccccc23)o1	83.9% (inactive)
COc1ccc(/C=C/C(=O)c2ccc(S(=O)(=O)NCCNc3nc(N(C)C)nc(N4CCOCC4)n3)cc2)cc1	79.7% (inactive)
COc1ccc(NC(=O)Cn2c(/C=C/c3cccc(Br)c3)nc3ccccc3c2=O)cc1	28.8% (inactive)
O=C1CCC(N2C(=O)c3cccc(NCCCCCC(=O)N4CCN(c5ccc6nc7c(nc6c5C(F)(F)F)C(=O)c5ncccc5C7=O)CC4)c3C2=O)C(=O)N1 (stereo unspecified)	-85.1% (active)
O=C(CSc1nnc(-c2ccc(-c3nc4ccc(Cl)cc4[nH]3)cc2)o1)Nc1ccccc1	-65.6% (active)
CC(C)(C)OC(=O)N1CCC2(CC1)Oc1ccccc1[C@H]1CC(c3ccc(Br)cc3)=NN12	54.2% (inactive)
NS(=O)(=O)c1ccc(N2N=C(c3ccc(NC(=O)Nc4ccccc4)cc3)CC2c2ccc(Br)cc2)cc1 (stereo unspecified)	-100% (active)
CC1=C(C(=O)OCc2ccccc2)C(c2ccc(N(C)C)cc2)n2c(nc3ccccc32)N1 (stereo unspecified)	75.7% (inactive)
Cc1ccc(O)cc1Nc1nc(SCCN2CCOCC2)nc2c1cnn2CC(Cl)c1ccc(Br)cc1 (stereo unspecified)	-88.4% (active)
C/C(=N/O)c1ccc(NC(=O)CSc2nnc(-c3ccc(-c4nc5ccc(Cl)cc5[nH]4)cc3)o2)cc1	-100% (active)
CCCCNc1ccc2c3c(cccc13)C(=O)N(NCC(O)COc1ccc3c(C)cc(=O)oc3c1)C2=O (stereo unspecified)	81.3% (inactive)
COc1ccc2[nH]c(=O)cc(-n3ncc(C(=O)/C=C/c4cc(OC)c(OC)c(OC)c4)c3C)c2c1	-85.6% (active)
COc1ccc(-c2cc(-c3cc(OC)c(OC)c(OC)c3)[nH]c(=O)c2C#N)cc1	40.2% (inactive)
COc1ccc2[nH]c(O)c(N=Nc3nc(-c4ccc(Br)cc4)cs3)c2c1	4.53% (active)
COc1ccc2[nH]cc(-c3cc(N)n4nc(-c5c[nH]c6ccccc56)cc4n3)c2c1	-85.8% (active)
Nc1cc(-c2c[nH]c3ccc(F)cc23)nc2cc(-c3c[nH]c4ccccc34)nn12	-83.9% (active)

Compound	growth
COC(=O)c1cccc(Oc2ccc(NC(=O)Nc3cc(C(F)(F)F)ccc3F)cc2)c1	79.5% (inactive)
N#C/C(=C1/C(=O)Nc2ccccc21)c1nnc(NC(=O)c2ccc(-n3c(=O)[nH]c4ccccc4c3=O)cc2)s1	0.591% (active)
Cc1ccc(N=Nc2c(N)nn3c(-c4cc5cc(Br)ccc5oc4=O)ccnc23)cc1	51.8% (inactive)
Cc1ccc(C2CC(c3ccc(NC(=O)Nc4ccccc4)cc3)=NN2c2ccc(S(C)(=O)=O)cc2)cc1 (stereo unspecified)	-100% (active)
O=C(NN1C(=O)/C(=C/C=C/c2ccc([N+](=O)[O-])o2)SC1=S)c1ccc(O)cc1	-84.8% (active)
COc1cc(CNC(=O)C[C@H](C)CCC=C(C)C)ccc1OCc1cn(-c2ccccc2F)nn1	76.7% (inactive)
OC(c1ccccc1)(c1ccccc1)C1CCN(c2ccc3nnc(Cl)n3n2)CC1	38.3% (inactive)
Cc1nc2sccn2c1-c1nnc(SCC(C)C)o1	91.3% (inactive)
N#Cc1ccc(C(=O)CSc2nc3c(c(Nc4ccc(S(N)(=O)=O)cc4)n2)CCC3)cc1	1.66% (active)
Cc1cccc(/C=C/c2ccc(NC(=S)NCCCCN(C)C)cc2)c1	-99.1% (active)
O=C(N/N=C/c1ccoc1)c1[nH]c2ccc(Br)cc2c1-c1ccccc1	-100% (active)
O=C(CSc1nc2sc3c(c2c(=O)n1-c1ccc(Cl)cc1)CCCC3)NNC(=O)c1ccc(F)cc1	64.2% (inactive)
C=CCSc1nnc(-c2ccc(-c3nc4ccc(Cl)cc4[nH]3)cc2)o1	39.4% (inactive)
O=C(N/N=C/c1ccc(Cl)cc1)c1ccc(OCc2nc3ccc(Cl)cc3[nH]2)cc1	-81% (active)
Cc1cccc(NCC(=O)N2CCN(c3ncnc4c3cnn4-c3ccccc3)CC2)c1	53.8% (inactive)
CN(C)c1nc(NCCNS(=O)(=O)c2ccc(C(=O)/C=C/c3ccc(Cl)cc3)cc2)nc(N2CCOCC2)n1	-94.3% (active)
CC1=C(C(=O)Nc2ccccc2)C(c2cccc(Cl)c2Cl)n2c(nc3ccccc32)N1 (stereo unspecified)	49.5% (inactive)
CCOC(=O)/C(F)=C/C1CC1C(c1ccccc1)c1ccccc1 (stereo unspecified)	84.9% (inactive)
CN(C(=O)CN1C(=O)/C(=C/c2ccco2)SC1=S)C1CCS(=O)(=O)C1 (stereo unspecified)	91.6% (inactive)

Each molecule was assayed on SK-MEL-28 melanoma in the same assay as above. Conditions: 10 µM unless noted.

Compound	growth
N#Cc1c(-c2ccc(F)cc2)nc(SCc2ccc(F)cc2)nc1N1CCNCC1	-97.6% (active)
N#Cc1c(-c2ccc(F)cc2)nc(SCc2ccccc2)nc1N1CCNCC1	-96.3% (active)
CS(=O)(=O)c1ccc(-n2nc(C(=O)NCc3ccccc3)cc2-c2ccc(Cl)cc2)cc1	112% (inactive)
Cc1cccc(C)c1Nc1nnc(-c2c[nH]c3ccccc23)o1	105% (inactive)
COc1ccc(/C=C/C(=O)c2ccc(S(=O)(=O)NCCNc3nc(N(C)C)nc(N4CCOCC4)n3)cc2)cc1	95.1% (inactive)
COc1ccc(NC(=O)Cn2c(/C=C/c3cccc(Br)c3)nc3ccccc3c2=O)cc1	70.2% (inactive)
O=C1CCC(N2C(=O)c3cccc(NCCCCCC(=O)N4CCN(c5ccc6nc7c(nc6c5C(F)(F)F)C(=O)c5ncccc5C7=O)CC4)c3C2=O)C(=O)N1 (stereo unspecified)	-84.8% (active)
O=C(CSc1nnc(-c2ccc(-c3nc4ccc(Cl)cc4[nH]3)cc2)o1)Nc1ccccc1	-89.2% (active)
CC(C)(C)OC(=O)N1CCC2(CC1)Oc1ccccc1[C@H]1CC(c3ccc(Br)cc3)=NN12	113% (inactive)
NS(=O)(=O)c1ccc(N2N=C(c3ccc(NC(=O)Nc4ccccc4)cc3)CC2c2ccc(Br)cc2)cc1 (stereo unspecified)	-98.1% (active)
CC1=C(C(=O)OCc2ccccc2)C(c2ccc(N(C)C)cc2)n2c(nc3ccccc32)N1 (stereo unspecified)	79.9% (inactive)
Cc1ccc(O)cc1Nc1nc(SCCN2CCOCC2)nc2c1cnn2CC(Cl)c1ccc(Br)cc1 (stereo unspecified)	17.1% (inactive)
C/C(=N/O)c1ccc(NC(=O)CSc2nnc(-c3ccc(-c4nc5ccc(Cl)cc5[nH]4)cc3)o2)cc1	-100% (active)
CCCCNc1ccc2c3c(cccc13)C(=O)N(NCC(O)COc1ccc3c(C)cc(=O)oc3c1)C2=O (stereo unspecified)	103% (inactive)
COc1ccc2[nH]c(=O)cc(-n3ncc(C(=O)/C=C/c4cc(OC)c(OC)c(OC)c4)c3C)c2c1	-77.1% (active)
COc1ccc(-c2cc(-c3cc(OC)c(OC)c(OC)c3)[nH]c(=O)c2C#N)cc1	51.9% (inactive)
COc1ccc2[nH]c(O)c(N=Nc3nc(-c4ccc(Br)cc4)cs3)c2c1	15.4% (inactive)
COc1ccc2[nH]cc(-c3cc(N)n4nc(-c5c[nH]c6ccccc56)cc4n3)c2c1	-99% (active)
Nc1cc(-c2c[nH]c3ccc(F)cc23)nc2cc(-c3c[nH]c4ccccc34)nn12	-33.9% (active)

Compound	growth
COC(=O)c1cccc(Oc2ccc(NC(=O)Nc3cc(C(F)(F)F)ccc3F)cc2)c1	88.7% (inactive)
N#C/C(=C1/C(=O)Nc2ccccc21)c1nnc(NC(=O)c2ccc(-n3c(=O)[nH]c4ccccc4c3=O)cc2)s1	34.4% (inactive)
Cc1ccc(N=Nc2c(N)nn3c(-c4cc5cc(Br)ccc5oc4=O)ccnc23)cc1	110% (inactive)
Cc1ccc(C2CC(c3ccc(NC(=O)Nc4ccccc4)cc3)=NN2c2ccc(S(C)(=O)=O)cc2)cc1 (stereo unspecified)	-89.4% (active)
O=C(NN1C(=O)/C(=C/C=C/c2ccc([N+](=O)[O-])o2)SC1=S)c1ccc(O)cc1	-100% (active)
COc1cc(CNC(=O)C[C@H](C)CCC=C(C)C)ccc1OCc1cn(-c2ccccc2F)nn1	94.9% (inactive)
OC(c1ccccc1)(c1ccccc1)C1CCN(c2ccc3nnc(Cl)n3n2)CC1	52.2% (inactive)
Cc1nc2sccn2c1-c1nnc(SCC(C)C)o1	104% (inactive)
N#Cc1ccc(C(=O)CSc2nc3c(c(Nc4ccc(S(N)(=O)=O)cc4)n2)CCC3)cc1	48.5% (inactive)
Cc1cccc(/C=C/c2ccc(NC(=S)NCCCCN(C)C)cc2)c1	-96.5% (active)
O=C(N/N=C/c1ccoc1)c1[nH]c2ccc(Br)cc2c1-c1ccccc1	-93.7% (active)
O=C(CSc1nc2sc3c(c2c(=O)n1-c1ccc(Cl)cc1)CCCC3)NNC(=O)c1ccc(F)cc1	87% (inactive)
C=CCSc1nnc(-c2ccc(-c3nc4ccc(Cl)cc4[nH]3)cc2)o1	60% (inactive)
O=C(N/N=C/c1ccc(Cl)cc1)c1ccc(OCc2nc3ccc(Cl)cc3[nH]2)cc1	41% (inactive)
Cc1cccc(NCC(=O)N2CCN(c3ncnc4c3cnn4-c3ccccc3)CC2)c1	59% (inactive)
CN(C)c1nc(NCCNS(=O)(=O)c2ccc(C(=O)/C=C/c3ccc(Cl)cc3)cc2)nc(N2CCOCC2)n1	76.6% (inactive)
CC1=C(C(=O)Nc2ccccc2)C(c2cccc(Cl)c2Cl)n2c(nc3ccccc32)N1 (stereo unspecified)	65.5% (inactive)
CCOC(=O)/C(F)=C/C1CC1C(c1ccccc1)c1ccccc1 (stereo unspecified)	103% (inactive)
CN(C(=O)CN1C(=O)/C(=C/c2ccco2)SC1=S)C1CCS(=O)(=O)C1 (stereo unspecified)	105% (inactive)
